What follows are sequences tested on VDR:RXRa (NR concentration 270 nM, RXRa partner concentration 90 nM) (assay: PBM binding z-score (relative to random genomic background probes); higher = stronger binding; sequences stand for … in GC…GCGATTGACAGCGTAGAATGAAGG).
Experimental: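 Protein-binding microarray (Agilent 4x180K custom design, double-stranded 60-nt probes: 5' GC cap, 34-nt variable region, 24-nt constant primer region; full probe sequence given). Purified or IVT nuclear receptor:RXRα heterodimers (3:1 NR:RXRα, mostly 270:90 nM) or homodimers were incubated for 1 h in PBS with 2% milk and no ligand, then detected with Alexa488 antibodies. Fluorescence from o1-orientation probes (~5 replicates averaged) was converted to z-scores against 500 random hg19 background probes. Variable regions are seed direct-repeat (DR0–DR5) sites, all their single-nucleotide variants and half-site ablations.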

For TGAATGAGGCTATAAGATCAGGGAACGTTGCAAA, which PBM binding z-score is on record?
The PBM binding z-score was -0.38.

For ACAGACAGGTGATGAAGGCAACTCAGGCTATCAT, which PBM binding z-score is on record?
The PBM binding z-score was -0.257.

Which PBM binding z-score does the source give for CCGACTGGGGCAGAAAGGTTACTATACCATCCGG here?
The PBM binding z-score was 0.555.

For TCAGACAGGTGAAGGTAACTCACGTACGCAGTCG, which PBM binding z-score is on record?
The PBM binding z-score was 0.473.

With ATCTCAAGGTAACAAGTTCAGTGAAAGAGAGGAC as the sequence, how does the PBM binding z-score read?
Its PBM binding z-score is 2.8.

With CGTCCAAAGTCAGCAGGTCAGTGAAAGCGACGTG as the sequence, how does the PBM binding z-score read?
Its PBM binding z-score is 0.372.

For CAGCCTAAGTCAGGGCCAGTATAGGAGGAACGTT, which PBM binding z-score is on record?
The PBM binding z-score was -0.626.

Which PBM binding z-score does the source give for GATACAGGGTCAGCTAGTGGCCAGAGTATGGAAA here?
Its PBM binding z-score is 2.34.

With AGAATGAGGTTATCAAAGATCAGGGAAACGCTTG as the sequence, how does the PBM binding z-score read?
The PBM binding z-score was 1.12.

How did the PBM binding z-score turn out when CGAACTAGGTCATTGACAGGACAGTGAGTAGTAA was run?
Its PBM binding z-score is 2.18.

How did the PBM binding z-score turn out when TGTCAAAGTTCAAGGGTAACGTAAGTATCCACAC was run?
Its PBM binding z-score is 4.26.

CCTCGCAGGACAACAGGAGGTCAGAGCTGCCAGA was tested. Which PBM binding z-score did it give?
The PBM binding z-score was 1.42.

For CCTTACGGGTCAACGTTATAGCACGGGTGGTACG, which PBM binding z-score is on record?
The PBM binding z-score was 3.03.

With CAAACTAGGTCAAGTGGTCAAAGTCCGCTTCCCG as the sequence, how does the PBM binding z-score read?
Its PBM binding z-score is 2.52.

Which PBM binding z-score does the source give for CAAACTAGGTCAAACGTCAAAGTCGAGCCAACCA here?
The PBM binding z-score was 2.41.

Which PBM binding z-score does the source give for GCTAGGAGGACAAGGTCAGAGCTTTGTCCGTAGA here?
The PBM binding z-score was 1.4.

How did the PBM binding z-score turn out when CCGTCTGGGGCAAGGTTACCATAACGCACAGCCA was run?
The PBM binding z-score was 0.236.

CCTAGTTGATCAAGGTCACACACGCTATAGGTAC was tested. Which PBM binding z-score did it give?
The PBM binding z-score was 4.91.

How did the PBM binding z-score turn out when ATACCAAGGTGATCGTGAGGTCGTCGATACTAAC was run?
Its PBM binding z-score is 2.72.

CCTTACGGGTCACTGATAGGTTATAGCATTTGGA was tested. Which PBM binding z-score did it give?
Its PBM binding z-score is 3.6.

For CAAACTCGGTCAAAGGTCAAAGTCGAGCCAACCA, which PBM binding z-score is on record?
The PBM binding z-score was 6.22.

For GCTAGCAGGCCATTTCGGTCACTCAATGACGGGC, which PBM binding z-score is on record?
Its PBM binding z-score is -0.644.

For CCTACTGGGGCAAAGGTTACCATACTCAGTACGA, which PBM binding z-score is on record?
Its PBM binding z-score is 1.86.

TCTAGTTGGTCAAGGGTCACACACTCGAAATGCG was tested. Which PBM binding z-score did it give?
The PBM binding z-score was 4.32.

Which PBM binding z-score does the source give for CCTCGGAGGACAACAGGAGGTCAGAGCTGCCAGA here?
Its PBM binding z-score is 2.

ATATGTAGGTTAGCGGGTCATTCAGTTTGCGCAT was tested. Which PBM binding z-score did it give?
The PBM binding z-score was 4.74.

For CCTGCTGGGCCAAAGGTCATTGATTCCAATGCTC, which PBM binding z-score is on record?
The PBM binding z-score was 4.43.

Which PBM binding z-score does the source give for AGAACGAGGGCACGTTGAGTTGATAGCAGAGTAG here?
Its PBM binding z-score is 2.32.

For CCTACTAGGTCAATGGTCAGCTAAAGCAGCTCGC, which PBM binding z-score is on record?
The PBM binding z-score was 1.45.

Which PBM binding z-score does the source give for CCTAGCAGGCCAGGGTCAATCAAGCATTTCGCTT here?
Its PBM binding z-score is 2.86.

With ACTATTAGTTGACTTCGGGCAACCGATACGACGC as the sequence, how does the PBM binding z-score read?
Its PBM binding z-score is 0.179.

Which PBM binding z-score does the source give for CCTACGGGGCCATTCAGAGGTCATTGATCATATG here?
The PBM binding z-score was 5.2.

How did the PBM binding z-score turn out when CCTAGTTGGTCAAGGGCACACACGCTATAGGTAC was run?
The PBM binding z-score was 0.813.

Which PBM binding z-score does the source give for GCTAGTTAGTCAGTAAAAGGTCACACACCGGTCG here?
The PBM binding z-score was 3.78.

With CCGACTGGGGCGAGGTTACCATAACGCACAGCCA as the sequence, how does the PBM binding z-score read?
Its PBM binding z-score is 0.364.

For CGTCAGAGTTCAACTAAGGTAACGTAAAGCACGC, which PBM binding z-score is on record?
The PBM binding z-score was 5.28.

With TCTAGTTGGACACGGAGGTCACACACGACGGGTA as the sequence, how does the PBM binding z-score read?
The PBM binding z-score was 3.76.

For TCTTGTACATCAAAGGTTAAGAAAGCCGAAGCCT, which PBM binding z-score is on record?
The PBM binding z-score was 1.55.

TTAACAAGGTGAGCTGAGGTCGTTGATCCAACTC was tested. Which PBM binding z-score did it give?
The PBM binding z-score was 4.08.

With CTCGAAAGGTCGTGCTCTGGTGAGTATACCAAAC as the sequence, how does the PBM binding z-score read?
Its PBM binding z-score is 3.19.
